Bioassay records (PubChem)
DT40 TDP1 CPT – growth inhibition of DT40 Tdp1-/-;hTDP1 cells with camptothecin (screen for TDP1 inhibitors) | actives 12% (n = 420,000) | Potency, µM (highest dose often 46.2 µM), inactives show top-dose activity change, negative = growth inhibition, hits mostly inhibitors | chicken DT40 Tdp1-/-;hTDP1 cells + 20 nM CPT, ATP luminescence, 48 h | AID 686979; note: nearly all actives have a fitted effect of over 55% in size
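Chicken DT40 Tdp1-/- cells complemented with human TDP1, 400 cells/well, exposed to compounds plus 20 nM camptothecin for at least 48 h at 37 C; viability read as ATP content by CellTiter-Glo luminescence.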
KB-3-1 tox – KB-3-1 parental cell cytotoxicity; Potency, µM (titrated, usually from 46.1 µM), actives largely listed as cytotoxic; AID 1347075; KB-3-1 viability, CellTiter-Glo ATP luminescence, 72 h; actives 1.4% (n = 400,000); note: nearly all actives have a fitted effect of over 60% in size
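KB-3-1 cells, DMEM (no phenol red) + 10% FBS; compound by pin transfer, 72 h, 37 °C. Readout: CellTiter-Glo luminescence after 10 min. Data normalized, curve-fitted.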
TDP1 cell noCPT – qHTS for Inhibitors of human tyrosyl-DNA phosphodiesterase 1 (TDP1): qHTS in cells in absence of CPT | DT40 Tdp1-/- hTDP1 cells, no CPT, ATP luminescence, 48 h | AID 686978, 2013 | Potency, µM (top dose mostly 46.2 µM), without a hit: at the highest dose activity change, negative = growth inhibition, actives largely listed as inhibitors | actives 15% (n = 420,000); note: nearly all actives have a fitted effect of over 55% in size
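Cells were dispensed at 400 per well, compounds added by pin tool, plates incubated ≥48 hr at 37 °C, then CellTiter-Glo added for 30 min at room temperature before luminescence reading. Line: DT40 Tdp1-/- complemented with hTDP1; camptothecin omitted.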
HT1080-NT tox – kills 2HG-producing HT-1080-NT fibrosarcoma cells; HT-1080-NT fibrosarcoma viability, CellTiter-Glo ATP luminescence, 48 h; Potency, µM (highest dose often 46.1 µM), inactives show top-dose activity, negative = less viability, usual class: cytotoxic; actives 1.6% (n = 360,000); AID 686970;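 note: NT is the 2HG producing partner of a matched IDH1 knockdown line; 0% = DMSO-treated cells and -100% = media-only wells without cells; nearly all actives have a fitted effect of over 55% in size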
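Viability of the 2HG-overproducing fibrosarcoma line after 48 hours of compound exposure at 37 degrees C was determined by luminescence with CellTiter-Glo, and concentration-effect curves were then fitted and categorized.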
HT1080 IDH1KD tx – kills HT-1080 cells with IDH1 knockdown; HT-1080 IDH1 knockdown viability, ATP luminescence, 48 h; Potency, µM (highest dose often 46.1 µM), inactives show at the highest dose activity, negative = toxicity, usual class: cytotoxic; actives 2% (n = 360,000); AID 686971;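 note: 0% = DMSO wells and -100% = cell-free medium wells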
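Using the IDH1-knockdown HT-1080 line run in the same batch and compound series as the NT line, viability after 48 h at 37 °C was determined by CellTiter-Glo luminescence and expressed as % activity.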
KB-V1 MDR tox – KB-V1 MDR subline cytotoxicity | KB-V1 MDR cells viability, CellTiter-Glo, 72 h | Potency, µM (doses to about 46.1 µM), usual class: cytotoxic | actives 3.4% (n = 400,000); note: nearly all actives have a fitted effect of over 60% in size
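KB-V1 MDR subline cells in DMEM (phenol-red free, 10% FBS) exposed to compounds in qHTS concentration series for 72 h at 37 degrees C. Viability read by CellTiter-Glo luminescence; concentration-effect curves fitted after normalization and correction.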
An asterisk follows results filed as active; i = inactive; ? = inconclusive; nt = no result given; ! = a repeat was not active. Shown are actives, neighbours in structure and some others; about 19% of the full set was active somewhere. Calls come from the whole dose curve; as a rule, active = well fitted curve in the direction sought with a large enough effect; inconclusive = small, poorly fitted or top-dose-only effect, or another doubt; inactive = no such curve, though single readings can be large; an effect the other way counts as inactive or inconclusive. Unless noted, % is set by controls: 0 for no effect and ±100 for the full control effect; potency is the fitted concentration of half-maximal effect.

SMILES	DT40 TDP1 CPT	KB-3-1 tox	TDP1 cell noCPT	HT1080-NT tox	HT1080 IDH1KD tx	KB-V1 MDR tox
COc1ccccc1-c1cc(SC)c(C#N)c(=O)o1	3.66µM*	i	5.8µM*	1.5%	0.4%	i
CC(C)c1cc(C(=O)NC(C)c2ccccc2)no1 (centres undefined)	0.0%	i	-5.7%	nt	nt	i
O=c1c2ccccc2sn1-c1ccc(Cl)cc1Cl	6.51µM*	?	2.91µM*	-21.0%	?	14.6µM*
CCC(Cn1nnc2ccccc2c1=O)NC(=O)Nc1ccccc1OC (centres undefined)	?	i	?	nt	nt	i
Cc1ccc(CNC(=O)c2nn(C)c3c2CSc2ccc(C)cc2-3)cc1	?	i	?	nt	nt	i
CCCn1c(SCC(=O)Nc2cc(C)on2)nc2c1c(=O)n(C)c(=O)n2C	-27.1%	i	-32.0%	14.1%	-10.8%	?
COCCCNC(=O)c1sc2ncn(CC(=O)Nc3ccc(C)c(Cl)c3)c(=O)c2c1C	?	i	20.6µM*	-3.9%	-21.7%	i
O=C(Cn1cc(SCc2ccc(Cl)cc2)c2ccccc21)N1CCOCC1	?	i	20.6µM*	-7.1%	-24.9%	i
CC(=O)Nc1ccc(OCc2nnc(-c3ccc(Cl)cc3)o2)cc1	-14.1%	i	-22.6%	-7.9%	-5.1%	i
CC(=O)c1ccc(NC(=O)CN(c2c(C)cccc2C)S(C)(=O)=O)cc1	-1.2%	i	-9.9%	1.1%	-0.1%	i
N#Cc1ccc(-n2nnc3ccccc3c2=O)c([N+](=O)[O-])c1	-25.7%	i	-17.6%	8.6%	-4.2%	i
O=S(=O)(c1cnc[nH]1)N1CCc2ccccc21	?	i	23.1µM*	-0.2%	0.7%	i
CCc1ccc(C(=O)N/N=C/c2ccncc2)s1	-7.5%	i	-19.0%	0.3%	4.9%	i
CC1(C(=O)Nc2cccc(C(F)(F)F)c2)Cc2c(-c3cccc(C(N)=O)c3)ccnc2O1 (centres undefined)	-99.6%	i	6.51µM*	?	?	i
C=CCc1ccc(OCCCCN2CCC(C)CC2)c(OC)c1	?	i	16.4µM*	-17.1%	-43.4%	i
CC12CCC(C(=O)Nc3ccccc3Cl)(C(Br)C1=O)C2(C)C (centres undefined)	-1.5%	i	-20.9%	6.3%	20.1%	13µM*
O=C(NC(c1ccc(-c2ccccc2)cc1)c1cnccn1)C1CCN(CCCOc2ccccc2)CC1 (centres undefined)	23.1µM*	?	13µM*	?	9.2µM*	i
Cn1c(=O)c2cc(NC(=O)NCc3ccccc3)ccc2n1Cc1cccc(C(F)(F)F)c1	?	i	?	-7.1%	-13.9%	i
CCOc1ccccc1NC(=O)CCc1c(C)nc2c3cccnc3nn2c1C	?	i	?	nt	nt	i
Cc1cc(NC(=O)COC(=O)Cn2[nH]c(=O)c3ccccc3c2=O)c([N+](=O)[O-])cc1C	2.3%	i	0.0%	10.3%	7.2%	i
CCOC(=O)c1c(C)nc2sc3c(c2c1-c1ccc(OC)cc1)NC(c1ccc(OC)cc1)NC3=O (centres undefined)	?	i	13µM*	7.6%	2.6%	i
O=C(Nc1ccc(Cl)cc1)Nc1nnc(CSCc2ccccc2)s1	16.4µM*	i	18.4µM*	1.1%	3.7%	20.6µM*
Cc1cccc(CNC(=O)C2CCN(S(=O)(=O)c3cccc4nonc34)CC2)c1	-11.7%	i	-6.5%	nt	nt	i
Cc1nc2ccc(NC(=O)Nc3ccnc4cccnc34)cc2o1	?	nt	21.1µM*	nt	nt	nt
O=S(=O)(c1ccccc1)N1CCC2(CCN(Cc3nccs3)CC2)CC1	7.8%	nt	-11.4%	nt	nt	nt
SMILES	DT40 TDP1 CPT	KB-3-1 tox	TDP1 cell noCPT	HT1080-NT tox	HT1080 IDH1KD tx	KB-V1 MDR tox
CCCn1c(=O)c2ccccc2n2c(SCC(=O)NCc3cccs3)nnc12	?	i	14.6µM*	1.6%	4.0%	i
O=C(N/N=C/c1ccc([N+](=O)[O-])o1)c1ccncc1	9.2µM*	i	9.2µM*	?	18.4µM*	i
Cc1ccc2oc(C(=O)Nc3cccc(Cl)c3)cc(=O)c2c1	-14.4%	i	-16.3%	nt	nt	i
CC(=O)NC(c1ccc(N(C)C)cc1)c1cc(Cl)c2cccnc2c1O (centres undefined)	4.61µM*	3.26µM*	6.51µM*	?	?	?
CCCC(=O)N1CCCC1(C)C(=O)Nc1ccc(OC(F)F)cc1 (centres undefined)	9.0%	i	-6.5%	8.0%	?	i
CCC(C)/C(C)=N/NC(=O)c1ccc(CSc2nc3ccccc3s2)cc1 (centres undefined)	14.6µM*	?	23.1µM*	-14.5%	-13.2%	23.1µM*
Clc1ccc(N2CCN(c3ncnc4c3oc3ccccc34)CC2)cc1	20.6µM*	i	14.1µM*	10.6%	7.1%	?
Cn1c(=O)c2c(ncn2Cc2ccc(Cl)cc2)n(C)c1=O	5.8µM*	?	16.4µM*	-15.3%	-26.2%	?
CCOC(=O)C1=C(c2ccccc2)NC(N)=NC1c1ccc(OCc2ccc(Cl)cc2)c(OC)c1 (centres undefined)	23.1µM*	?	?	6.3%	-6.2%	i
O=C(NCc1ccc(Cl)nc1)c1csc([C@@H]2C[C@H](O)[C@@H](CO)O2)n1	-10.3%	i	4.6%	9.2%	28.2%	i
CCN(c1ccccc1)S(=O)(=O)c1ccc(OC)c(NC(=O)c2ccco2)c1	?	i	20.6µM*	-0.9%	-0.7%	?
COc1cccc(CC(CC(=O)O)C(=O)Nc2cc(C)ccc2C)c1 (centres undefined)	-3.5%	i	-14.9%	6.5%	0.8%	i
O=C(c1ccccc1OCc1ccccc1Br)N1CCN(c2ncccn2)CC1	?	?	?	?	?	6.51µM*
COc1ccc(C(C(=O)NCC2CCCO2)N(Cc2ccccc2)C(=O)c2snc(C(N)=O)c2N)cc1OC (centres undefined)	?	i	-27.3%	11.3%	16.7%	i
Cc1cccc(Nc2nnc(SCC(=O)Nc3ccccc3[N+](=O)[O-])s2)c1C	?	i	?	-17.3%	-24.7%	?
C#CCOc1ccc(-c2nnc(Nc3cccc(C)c3)c3ccccc23)cc1	?	?	?	nt	nt	i
